Sampled rows, rich in hits. Any-hit rate of the full collection: about 18%.
CtBP-E1A blk: qHTS Assay for Inhibitors of the CtBP/E1A Interaction. CtBP / adenovirus E1A interaction (AlphaScreen). AID 651724, 2012. activity change, % (concentration not given with the values). AlphaScreen GST-E1A/His-CtBP binding, 1536-well; stronger effect = lower value. 340,000 tested, 0.49% active; in the data active = activity change below about -65%; inconclusive = mostly about -30% to -63%
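Protein mix (5X: 125 nM each GST-E1A, His-CtBP) was incubated with pinned compound 2 h at 37 deg C in dark, in 50 mM Tris pH 8.0 buffer with 300 mM NaCl. Glutathione donor and nickel acceptor beads followed; AlphaScreen signal read after 1 h.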
DT40 TDP1 no CPT: qHTS for Inhibitors of human tyrosyl-DNA phosphodiesterase 1 (TDP1): qHTS in cells in absence of CPT | DT40 Tdp1-/- hTDP1 cells, no CPT, ATP luminescence, 48 h | Potency, µM (titrated, usually from 46.2 µM), for the others: at the highest dose activity change, negative = growth inhibition, actives largely listed as inhibitors | 420,000 tested, 15% active | AID 686978, 2013; note: potency is the fitted concentration of half-maximal effect; nearly all actives have a fitted effect of over 55% in size
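No-CPT arm: Tdp1-/-;hTDP1 DT40 cells (400/well) plus compounds, incubated ≥48 hr at 37 °C. Readout CellTiter-Glo luminescence.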
TDP1 block: qHTS Assay for Inhibitors of Tyrosyl-DNA Phosphodiesterase (TDP1) | recombinant TDP1, AlphaScreen DNA substrate cleavage | AID 485290, 2010 | Potency, µM (titrated, usually from 130 µM), for inactives: at the top dose activity change, negative = inhibition, usual class: inhibitors | 350,000 tested, 0.28% active; note: potency is the fitted concentration of half-maximal effect; nearly all actives have a fitted effect of over 40% in size
Target sequence (Q9NUW8 whole entry, looked up): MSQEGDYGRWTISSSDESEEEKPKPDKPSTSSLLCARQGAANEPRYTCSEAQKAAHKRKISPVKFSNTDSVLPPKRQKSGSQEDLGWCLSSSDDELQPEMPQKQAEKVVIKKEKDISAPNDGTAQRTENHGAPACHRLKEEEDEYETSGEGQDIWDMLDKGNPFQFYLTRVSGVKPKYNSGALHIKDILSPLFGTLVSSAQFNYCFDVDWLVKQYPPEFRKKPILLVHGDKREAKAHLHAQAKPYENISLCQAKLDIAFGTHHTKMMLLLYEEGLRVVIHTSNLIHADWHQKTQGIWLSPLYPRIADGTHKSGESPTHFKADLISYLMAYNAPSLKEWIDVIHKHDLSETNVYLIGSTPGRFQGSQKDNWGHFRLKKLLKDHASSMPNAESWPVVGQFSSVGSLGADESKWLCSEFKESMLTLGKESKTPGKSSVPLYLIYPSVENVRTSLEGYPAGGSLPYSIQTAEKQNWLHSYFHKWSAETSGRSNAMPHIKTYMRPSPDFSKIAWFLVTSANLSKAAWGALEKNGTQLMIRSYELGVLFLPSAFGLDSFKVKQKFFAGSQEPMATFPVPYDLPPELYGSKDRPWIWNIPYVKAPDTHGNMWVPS
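E. coli-derived human Tdp1, 1 nM final. Cpd preinc 15 min RT; substrate 15 nM final, 5 min RT; AS bead mix 10 ug/ml final, 10 min RT. Signal loss = tyrosine-FITC cleavage. No-enzyme wells = max signal.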
TDP1 cell CPT: qHTS for Inhibitors of human tyrosyl-DNA phosphodiesterase 1 (TDP1): qHTS in cells in presence of CPT; chicken DT40 Tdp1-/-;hTDP1 cells + 20 nM CPT, ATP luminescence, 48 h; Potency, µM (doses to about 46.2 µM), for the others: top-dose activity change, negative = growth inhibition, usual class: inhibitors; 420,000 tested, 12% active; AID 686979, 2013; note: potency is the fitted concentration of half-maximal effect; nearly all actives have a fitted effect of over 55% in size
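Chicken DT40 Tdp1-/- cells stably complemented with human TDP1 were seeded at 400 cells/well in medium containing 20 nM camptothecin, exposed to pin-transferred compounds, and grown at 37 °C for at least 48 hr. Viability was read as ATP luminescence.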
Six1-Eya2 inh: qHTS Assay for Inhibitors of the Six1/Eya2 Interaction. activity change, % (no concentration beside the values). Homeobox protein SIX1 (Homo sapiens) + Protein phosphatase EYA2 (Homo sapiens), …. AlphaScreen GST-Six1/His-Eya2 binding, biochemical; stronger effect = lower value. 360,000 tested, 0.56% active; in the data active = activity change below about -65%; inconclusive = mostly about -30% to -63%
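Compounds are tested against tagged Six1 and Eya2 proteins bridged by glutathione donor and nickel acceptor beads; after a one-hour incubation at 37 °C without light, AlphaScreen emission is recorded.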
IL-1B inflam inh: qHTS for Inhibitors of Inflammasome Signaling: IL-1-beta AlphaLISA Primary Screen; THP-1 LPS/ATP IL-1B secretion, AlphaLISA, 16 h; stronger effect = lower value; activity change, % at 57.5 µM; 360,000 tested, 4.7% active; AID 743279, 2014; in the data active = activity change below about -50%; inconclusive = mostly about -30% to -49%
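THP-1 cells pretreated 1 hr with compounds (up to 57.5 uM final), then stimulated with LPS (250 ng/mL final) plus ATP (1.25 mM final); secreted IL-1B measured by AlphaLISA after 16 hr, decreased signal indicating inhibition.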
Numbers without * were called inactive; u = inconclusive; x = no result shown; [ ] = remark or other dose. Unless noted, calls come from the whole dose curve; as a rule, active = well fitted curve in the direction sought with a large enough effect; inconclusive = small, poorly fitted or top-dose-only effect, or another doubt; inactive = no such curve, though single readings can be large; an effect the other way counts as inactive or inconclusive. % is set by controls: 0 for no effect and ±100 for the full control effect.

SMILES | CtBP-E1A blk | DT40 TDP1 no CPT | TDP1 block | TDP1 cell CPT | Six1-Eya2 inh | IL-1B inflam inh
CCOC(=O)CSc1ccc2ccccc2n1 | 10.7 | -13.7% | -3.5% | -8.0% | 0.6 | 2.7
CN1CCN(c2ccc([N+](=O)[O-])cc2/C=N/NC(=O)c2ccc(F)cc2)CC1 | -3.3 | u | 6.6% | u | -5.1 | -13.4
COc1cccc2c1C1COC3C4CC(C(=O)O)C(C(C2)N13)N4C (centres undefined) | 0.0 | 11.6µM* | x | 5.17µM* | 2.3 | -22.0
O=C(Nc1ccc2oc(=O)ccc2c1)c1ccc(-c2cccc(Cl)c2)o1 | -7.7 | u | x | 8.2µM* | 6.1 | -26.8
CN1CCN(S(=O)(=O)c2cc([N+](=O)[O-])ccc2N2CCCCCC2)CC1 | -5.5 | -28.5% | 5.7% | -23.7% | -10.1 | -1.9
Cc1c(NS(=O)(=O)c2cc(C(=O)N3CCCC(C)C3)ccc2Cl)c(=O)n(-c2ccccc2)n1C (centres undefined) | 7.4 | -0.2% | 0.3% | -1.5% | 10.9 | -1.4
O=CNc1cc(-c2cccc(F)c2)cn2c(-c3ccc(F)cc3)cnc12 | -3.5 | u | x | 29.1µM* | -12.6 | 2.2
CN=C1NN=C(c2cc(C)n(-c3c(C)n(C)n(-c4ccccc4)c3=O)c2C)CS1 | 7.1 | -17.4% | -5.5% | -5.1% | -5.6 | 47.8
C=C1Cn2c(nnc2-c2ccc(Cl)cc2)S1 | 4.5 | -11.1% | 7.4% | -2.2% | -3.3 | -15.8
O=C(Nc1ccccc1)C1Cc2c(-c3ccc4c(c3)OCO4)ccnc2O1 (centres undefined) | -13.9 | u | x | u | -6.2 | u
CCOC(=O)Cn1c(=NC(=O)C(C)C)sc2c(C)cc(C)cc21 | 5.8 | 14.6µM* | 5.6% | u | -0.9 | 30.7
Cc1ccc(-n2c(C)cc(C(=O)CN3CCOCC3)c2C)cc1C | x | u | -5.1% | 20.6µM* | -7.4 | -4.3
COc1ccc(/C=N/Nc2ccc([N+](=O)[O-])cc2)cc1O | -0.6 | u | x | u | 9.9 | -65.6*
Cc1onc(-c2ccccc2)c1C(=O)N1CCN(c2ccccc2)CC1 | 17.2 | u | 3.9% | u | 2.4 | 19.0
Cn1nnnc1SCC(=O)NNC(=O)c1ccc(F)cc1 | 2.8 | 5.1% | 2.7% | 18.2% | 0.2 | 5.9
C=CCN1C(=O)C2(OCCCO2)c2cc(CCCC)ccc21 | 14.0 | -19.8% | x | -10.2% | 13.3 | 18.9
O=c1c2cc3c(nc2ncn1Cc1ccccc1F)CCCC3 | x | u | 3.0% | 18.4µM* | x | x
COc1ccc2cc3c(N)nn(C(=O)c4ccccc4[N+](=O)[O-])c3nc2c1 | -2.8 | 2.31µM* | -1.1% | 2.59µM* | -13.1 | x
Cc1c(C(=O)OC(C)C)sc(N)c1C(=O)OC(C)C | -7.8 | u | -5.4% | -24.3% | 7.5 | -61.4*
COc1ccc(-c2cc(-c3n[nH]c(=S)n3-c3cccc4ccccc34)[nH]n2)cc1 | -10.3 | -1.0% | 8.1% | 9.8% | -8.3 | -10.8
